# Assay outcomes as filed in PubChem.
# RORg inh: inhibitors of mouse ROR gamma transcriptional activity; P51450; Drosophila S2 Gal4-RORgamma UAS-luciferase reporter, 20 h; Potency, µM (highest dose often 53.6 µM), inactives show top-dose activity change, negative = inhibition, hits mostly inhibitors; 310,000 compounds, 5.4% hits; note: potency is the fitted concentration of half-maximal effect; nearly all actives have a fitted effect of over 60% in size
# Target sequence (P51450 whole entry, looked up, the tested form may be a part): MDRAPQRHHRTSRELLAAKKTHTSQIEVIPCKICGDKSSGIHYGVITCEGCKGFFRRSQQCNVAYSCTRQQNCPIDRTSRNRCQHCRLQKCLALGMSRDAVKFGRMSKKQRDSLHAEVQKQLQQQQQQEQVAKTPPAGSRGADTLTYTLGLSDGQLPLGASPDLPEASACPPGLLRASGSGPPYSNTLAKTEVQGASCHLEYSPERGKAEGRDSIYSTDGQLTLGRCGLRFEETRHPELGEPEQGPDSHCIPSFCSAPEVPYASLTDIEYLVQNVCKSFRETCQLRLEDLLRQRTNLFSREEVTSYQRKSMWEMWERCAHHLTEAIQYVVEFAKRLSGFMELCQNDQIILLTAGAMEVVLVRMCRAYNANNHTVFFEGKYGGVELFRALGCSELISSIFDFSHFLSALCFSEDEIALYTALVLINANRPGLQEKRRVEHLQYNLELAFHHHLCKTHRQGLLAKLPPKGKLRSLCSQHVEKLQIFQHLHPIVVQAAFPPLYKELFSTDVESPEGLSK
#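 A Gal4/UAS one-hybrid system in insect cells: metallothionein-promoter Gal4–ROR gamma fusion plus Photinus luciferase reporter. Copper sulfate 700 uM final, 20 hr ambient incubation, luminescent detection after 10 min with reagent.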
# TDP1 cell noCPT: qHTS for Inhibitors of human tyrosyl-DNA phosphodiesterase 1 (TDP1): qHTS in cells in absence of CPT; DT40 Tdp1-/- hTDP1 cells, no CPT, ATP luminescence, 48 h; Potency, µM (highest dose often 46.2 µM), for inactives: at the highest dose activity change, negative = growth inhibition, actives largely listed as inhibitors; 420,000 compounds, 15% hits; note: potency is the fitted concentration of half-maximal effect; nearly all actives have a fitted effect of over 55% in size
#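 Readout: luminescence from CellTiter-Glo after 30 min in the dark at RT. Cells: DT40 Tdp1-/- with stable hTDP1, 400/well. Exposure: compounds alone, ≥48 hr, 37 °C.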
# IL1B secr inh: blocks inflammasome-driven IL-1 beta release | activity change, % at 57.5 µM | 360,000 compounds, 4.7% hits | AID 743279 | THP-1 LPS/ATP IL-1B secretion, AlphaLISA, 16 h; stronger effect = lower value; in the data active = activity change below about -50%; inconclusive = mostly about -30% to -49%
#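 THP-1 cells pretreated 1 hr with compounds (up to 57.5 uM final), then stimulated with LPS (250 ng/mL final) plus ATP (1.25 mM final); secreted IL-1B measured by AlphaLISA after 16 hr, decreased signal indicating inhibition.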
# TDP1 cell CPT: growth inhibition of DT40 Tdp1-/-;hTDP1 cells with camptothecin (screen for TDP1 inhibitors) | chicken DT40 Tdp1-/-;hTDP1 cells + 20 nM CPT, ATP luminescence, 48 h | Potency, µM (highest dose often 46.2 µM), for the others: at the top dose activity change, negative = growth inhibition, hits mostly inhibitors | 420,000 compounds, 12% hits; note: potency is the fitted concentration of half-maximal effect; nearly all actives have a fitted effect of over 55% in size
#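 Chicken DT40 Tdp1-/- cells complemented with human TDP1, 400 cells/well, exposed to compounds plus 20 nM camptothecin for at least 48 h at 37 C; viability read as ATP content by CellTiter-Glo luminescence.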
# Gal4-VP16 FLuc: inhibits Gal4-VP16 luciferase reporter, ROR gamma counter-screen. Drosophila S2 Gal4-VP16 UAS-luciferase, luminescence, 20 h. Potency, µM (series often up to 53.6 µM), for inactives: top-dose activity, negative = inhibition, usual class: inhibitors. 310,000 compounds, 3.5% hits;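 note: Gal4-VP16 expression switched on by copper sulfate through the metallothionein promoter; potency is the fitted concentration of half-maximal effect; nearly all actives have a fitted effect of over 50% in size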
# LDHA inh: blocks human lactate dehydrogenase A; P00338; purified LDHA, NADH/diaphorase-resazurin fluorescence; stronger effect = lower value; activity change, % (values are at about 110 or 230 µM); 480,000 compounds, 0.15% hits; in the data active = activity change below about -30%; inconclusive = mostly about -25% to -30%;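 note: plate controls were DMSO wells for no effect and wells without enzyme for full effect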
#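 LDH5 2 nM; NADH 0.06 mM, pyruvate 0.2 mM; 200 mM Tris pH 7.4, EDTA, Tween-20; 5 min RT. Detection: diaphorase 0.133 mg/mL + resazurin 37 µM, fluorescence ex540/em590 at 0 and 20 min; normalized to enzyme-free and DMSO wells.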
# An asterisk follows results filed as active; ? = inconclusive; · = not tested or not shown; [ ] = another dose, or the depositor's remark. The list is not random: actives were taken first. Their share in the collection is about 18%. Unless noted, calls come from the whole dose curve; as a rule, active = well fitted curve in the direction sought with a large enough effect; inconclusive = small, poorly fitted or top-dose-only effect, or another doubt; inactive = no such curve, though single readings can be large; an effect the other way counts as inactive or inconclusive. Unless noted, % is set by controls: 0 for no effect and ±100 for the full control effect.
SMILES,RORg inh,TDP1 cell noCPT,IL1B secr inh,TDP1 cell CPT,Gal4-VP16 FLuc,LDHA inh
CC(C(=O)NC1CCCC1)N(C)Cc1ccc(C(F)(F)F)cc1 (stereo unspecified),·,·,·,·,·,1
CCS(=O)(=O)c1ncc(N(Cc2ccccc2)Cc2ccco2)c(C(=O)Nc2ccc(C)c(C)c2)n1,·,12µM*,·,21µM*,·,-10
Cc1ccc(S(=O)(=O)Cc2ccc(C(=O)N3CCN(c4cc(C)ccc4C)CC3)o2)cc1,11%,12µM*,18,15µM*,4%,1
O=C(Cn1nc(C(=O)O)c2ccccc2c1=O)Nc1cccc(Cl)c1,·,·,·,·,·,1
O=C(CN1C(=O)C2CCCCN2c2ccc(C(=O)N3CCCC3)cc21)NCc1ccccc1 (stereo unspecified),·,?,·,-29%,·,-8
Cc1ccc(-n2nnnc2SCC(=O)NC2CCCc3ccccc32)cc1 (stereo unspecified),34%,18µM*,1,?,1%,0
COC(=O)C12OCC34C(CC5C(C)=C(O)C(=O)CC5(C)C3C(O)C1O)OC(=O)C(OC(=O)C=C(C)C)C24 (stereo unspecified),·,0.15µM*,·,0.065µM*,·,-3
COc1ccc(NC(=O)c2nc(S(C)(=O)=O)ncc2N(Cc2ccc(C)cc2)Cc2ccco2)cc1Cl,·,18µM*,·,?,·,-2
Cc1ccc(S(=O)(=O)CCC(=O)c2ccc(F)cc2)cc1,4µM*,2.6µM*,-61*,4.1µM*,2.8µM*,-7
N#Cc1ccc(-c2csc(NNC(=O)c3ccccc3)n2)cc1,11µM*,?,-2,?,?,0
O=C(Cn1cnc(S(=O)(=O)N2CCCC2)c1)Nc1cccc(-c2ccno2)c1,·,·,·,·,·,1
COC(=O)c1cccc(NC(=O)Nc2cc(-c3nc4ccccc4o3)ccc2OC)c1,·,·,·,·,·,1
O=C(NCCCN1CCN(c2ccc(F)cc2)CC1)Nc1ccc(Cl)cc1,·,18µM*,·,21µM*,·,-6
COc1ccc2cc1Oc1ccc(cc1)CC1c3c(cc(OC)c4c3Oc3cc5c(cc3O4)CCNC5C2)CCN1C (stereo unspecified),4.5µM*,1.6µM*,-11,2.9µM*,7.1µM*,1
CCOC(=O)c1c(CSc2nc(C)cc(C)c2C#N)n(C)c2cc(Br)c(OC(C)=O)cc12,-3%,26µM*,58,?,-1%,-5
CCCCn1c(-c2cc(Cl)ccc2OC)n[nH]c1=S,3.2µM*,4%,0,1%,10µM*,-4
NS(=O)(=O)c1ccc(NNC(=O)c2cccs2)cc1,4%,-2%,·,1%,5%,-2
CCc1ccccc1NC(=O)c1ccccc1SCc1cccs1,·,·,·,·,·,7
COc1c(Cl)cc(Cl)cc1/C=C(\C#N)c1nc2ccc(C)cc2[nH]1,·,·,·,·,·,9
CCC(C)(C)NC(=O)c1cc(S(=O)(=O)N2CCc3ccccc32)cn1C,?,15µM*,21,21µM*,?,1
O=C(NCCc1ccccn1)C1CCC1,·,·,·,·,·,1
C=CCN(c1ccccc1)S(=O)(=O)c1cccc(C(=O)NNC(=O)c2ccncc2)c1,·,?,-15,-12%,·,-2
COc1ccc(C(=O)Nc2ccc(-c3ccc(C)o3)cc2)cc1S(=O)(=O)N1CCOCC1,?,21µM*,-19,?,?,-1
Cn1cc(C(=O)c2ccc(Cl)cc2Cl)cc1C(=O)N/N=C(\N)COc1ccc(Cl)cc1Cl,1.4µM*,?,-11,?,4µM*,-5
O=C(Cn1cccc1-c1nc(-c2ccc3c(c2)OCO3)no1)Nc1ccc(F)cc1,·,·,·,·,·,-4
SMILES,RORg inh,TDP1 cell noCPT,IL1B secr inh,TDP1 cell CPT,Gal4-VP16 FLuc,LDHA inh
CCc1ccc(S(=O)(=O)/N=C2\C=C(Nc3cccc(C(=O)O)c3)C(=O)c3ccccc32)cc1,11µM*,16µM*,-101*,18µM*,?,46
CC(C)N1CC(C(=O)Nc2nc3c(s2)CCC3)CC1=O (stereo unspecified),·,·,·,·,·,-6
CCCC(C)NC(=S)NC(=O)c1cc(S(=O)(=O)N2CCOCC2)ccc1C (stereo unspecified),?,13µM*,-2,21µM*,?,-5
C=CCNC(=O)CN1CCN(Cc2ccc(F)c3cccnc23)CC1,·,·,·,·,·,4
O=C(Nc1cccc(Br)c1)c1ccc2c(c1)SC1=NS(=O)(=O)CCN12,·,29µM*,-62*,23µM*,·,-9
CCOc1ccc(-c2csc(NNC3=NCCCCC3)n2)cc1,?,21µM*,-102*,10µM*,-9%,-5
Cc1ccc2cc(C(c3nnnn3C3CCCC3)N(Cc3cccnc3)Cc3ccco3)c(=O)[nH]c2c1 (stereo unspecified),-23%,?,?,?,1%,9
Fc1ccc(NC(=S)NCc2cccnc2)cc1,11%,-4%,18,18%,4%[10 µM],2
COC(=O)c1cc(-c2ccccc2OC)nc2ccccc12,·,·,·,·,·,8
CCc1ccc(NC(=O)CCCN2C(=S)NC(C)(C)CC2C)cc1 (stereo unspecified),4.5µM*,?,3,12%,?,-5
COC(=O)c1ccc(Cn2c(C)c(C(=O)NCc3ccco3)sc2=O)o1,·,-30%,-56*,-22%,·,-4
CC(C)C(=O)N1CCN(c2nc3ccccc3o2)CC1,·,·,·,·,·,-21
O=C(CSc1nc2ccccc2[nH]1)Nc1ccc(F)c(F)c1,6%,-19%,-2,-24%,?,4
Cc1c(Cl)cccc1Nc1nnc(SCC(=O)Nc2ccnn2C2CCCC2)s1,·,·,·,·,·,2
Cc1ccccc1NC(=O)C(Cc1ccccc1)n1cccc1 (stereo unspecified),34%,?,-14,-16%,20%,-6
Fc1cccc(Cl)c1CSc1ccc(-c2ccccn2)nn1,·,·,·,·,·,-14
Cc1cccc(-n2ncc3c(Nc4ccc(Oc5ccc(Cl)cc5)cc4)ncnc32)c1,·,15µM*,·,18µM*,·,0
COc1cc(CN(C)C(=O)c2cc3ccccc3oc2=O)ccc1OC(F)F,·,·,·,·,·,2
CC(=O)c1cccc(-c2ccnc3c2CC(C(=O)Nc2ccccc2)O3)c1 (stereo unspecified),·,?,-5,16µM*,·,0
